# 3T3 cytotox: kills NIH 3T3 cells; NIH 3T3 viability, CellTiter-Glo ATP luminescence, 48-72 h; Potency, µM (highest dose often 96.7 µM), for inactives: top-dose activity change, negative = cytotoxicity, most hits filed as inhibitors; 4.3% of 94,000 active; AID 1345082; also: % is scaled to controls: 0 for no effect and ±100 for the full control effect; nearly all actives have a fitted effect of over 55% in size
#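 Cytotoxicity is measured as loss of cellular ATP: NIH 3T3 cells (400/well) are exposed to compound for 48 or 72 hr at 37 °C, then CellTiter-Glo luminescence is imaged after 10 min at room temperature.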
# GPT2 inhibitor: GPT2 alanine aminotransferase inhibition | Q8TD30 | Recombinant GPT2, coupled pyruvate oxidase/HRP Amplex Red fluorescence | Potency, µM (highest dose often 57.7 µM), for the others: at the top dose activity change, negative = inhibition, usual class: inhibitors | 0.25% of 100,000 active | AID 1671188; also: % is scaled to controls: 0 for no effect and ±100 for the full control effect; nearly all actives have a fitted effect of over 60% in size
# Target sequence (Q8TD30 whole entry, looked up): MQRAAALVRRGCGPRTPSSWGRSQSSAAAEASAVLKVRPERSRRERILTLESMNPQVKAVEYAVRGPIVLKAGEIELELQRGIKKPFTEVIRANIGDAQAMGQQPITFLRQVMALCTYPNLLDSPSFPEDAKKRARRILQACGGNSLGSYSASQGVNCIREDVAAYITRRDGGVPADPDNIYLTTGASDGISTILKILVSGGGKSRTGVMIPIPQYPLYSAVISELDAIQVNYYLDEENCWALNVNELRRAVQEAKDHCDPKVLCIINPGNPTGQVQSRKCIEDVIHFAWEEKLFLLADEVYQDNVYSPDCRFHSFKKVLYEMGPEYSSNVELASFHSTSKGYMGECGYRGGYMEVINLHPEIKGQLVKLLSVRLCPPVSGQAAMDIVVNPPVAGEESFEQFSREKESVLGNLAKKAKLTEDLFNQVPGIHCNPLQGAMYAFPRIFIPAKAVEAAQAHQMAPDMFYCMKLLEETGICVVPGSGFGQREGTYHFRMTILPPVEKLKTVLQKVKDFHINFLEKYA
#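 Fluorescence of coupled pyruvate oxidase/HRP/Amplex Red system (50uM Amplex, 30 min, dark) reports pyruvate formed by GPT2. Enzyme reaction: 10ng/uL GPT2, 2mM L-alanine, 250uM a-KG, 30 min room temperature, pH 7.5; 50uM AOA control.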
# hNpr1 antagonist: blocks ANP-stimulated signaling of human Npr1 receptor | P16066 | HEK293 hNpr1 GloSensor cGMP, ANP-stimulated luminescence | Potency, µM (series often up to 46.3 µM), without a hit: at the highest dose activity change, negative = inhibition, actives largely listed as inhibitors | 1.6% of 76,000 active | AID 1347048; calls by dose curve; also: % is scaled to controls: 0 for no effect and ±100 for the full control effect; nearly all actives have a fitted effect of over 60% in size
#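 HEK293 cells stably expressing human Npr1 and cGMP GloSensor pGS-40F, loaded 2 h with 2% GloSensor reagent, given compound 30 min at room temperature. Luminescence read before and 20 min after 0.1 nM hNppA.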
# HEK cytotox: cytotoxic compounds in HEK 293 cells; 6.6% of 94,000 active; Potency, µM (top dose mostly 115 µM), for the others: at the top dose activity change, negative = cytotoxicity, hits mostly inhibitors; AID 1345083; HEK 293 viability, ATP luminescence (CellTiter-Glo), 48-72 h; also: % is scaled to controls: 0 for no effect and ±100 for the full control effect; nearly all actives have a fitted effect of over 60% in size
#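 CellTiter-Glo luminescence (cellular ATP) was read after 48 or 72 hr of compound exposure at 37 degree Celsius. Cells were HEK 293 plated at 250 cells/well.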
# FLuc inh: blocks purified firefly luciferase enzyme activity; P08659; purified P. pyralis luciferase, luminescence, biochemical; Potency, µM (series often up to 115 µM), most hits filed as inhibitors; 2.5% of 76,000 active; also: % is scaled to controls: 0 for no effect and ±100 for the full control effect; nearly all actives have a fitted effect of over 65% in size
#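 Biochemical qHTS: compound (6-point titration) added to 10uM D-luciferin plus 10uM ATP in Tris acetate pH 7.5 buffer with Mg, Tween-20 and BSA, then purified enzyme at 10nM; light output imaged.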
# Npr1 antag conf: hNpr1 antagonism, confirmation assay; shares compounds with hNpr1 antagonist; HEK293 hNpr1 cGMP GloSensor luminescence, ANP-stimulated; Potency, µM (series often up to 57.6 µM), inactives show at the highest dose activity change, negative = inhibition, hits mostly inhibitors; 76% of 1,400 active; AID 1347044; calls by dose curve; also: nearly all actives have a fitted effect of over 70% in size
# NPR2 antag: antagonizes human Npr2, subtype selectivity check. 67% of 1,400 active. HEK293 hNpr2 GloSensor cGMP luminescence, CNP-stimulated. shares compounds with hNpr1 antagonist. Potency, µM (highest dose often 57.6 µM), for inactives: at the top dose activity change, negative = inhibition, hits mostly inhibitors; calls by dose curve; also: nearly all actives have a fitted effect of over 70% in size
# FLuc inh counter: FLuc enzyme inhibition, Npr1 counter-screen; Potency, µM (series often up to 57.6 µM), inactives show at the top dose activity change, negative = inhibition, most hits filed as inhibitors; purified FLuc enzyme, luminescence, Km substrate; shares compounds with hNpr1 antagonist; 0.7% of 1,400 active; also: 0% is about no effect
# GloSensor ctrl: reduces cGMP signal in GloSensor control cells | shares compounds with hNpr1 antagonist | HEK293 GloSensor cGMP, SNP-stimulated, luminescence | Potency, µM (top dose mostly 57.6 µM), for the others: at the top dose activity change, negative = inhibition, hits mostly inhibitors | 69% of 1,400 active | AID 1347051; calls by dose curve; also: % is scaled to controls: 0 for no effect and ±100 for the full control effect; nearly all actives have a fitted effect of over 70% in size
# An asterisk follows results filed as active; i = inactive; ? = inconclusive; . = not tested or not shown; [ ] = another dose, or the depositor's remark. Rows were chosen to be rich in hits. Some 10% of all compounds tested hit in one or more screens of this group. Unless noted, calls follow the shape of the dose curve; as a rule, active = well fitted curve in the direction sought with a large enough effect; inconclusive = small, poorly fitted or top-dose-only effect, or another doubt; inactive = no such curve, though single readings can be large; an effect the other way counts as inactive or inconclusive. Potency is read from the fitted curve at half-maximal effect.
SMILES,3T3 cytotox,GPT2 inhibitor,hNpr1 antagonist,HEK cytotox,FLuc inh,Npr1 antag conf,NPR2 antag,FLuc inh counter,GloSensor ctrl
Cc1nn(-c2ccccc2)c2c1C(C)N(C1CN(C(=O)c3ccc(Cl)cc3)C1)C2=O (centres undefined),-12%,.,.,-27%,.,.,.,.,.
COc1cccc(C(=O)N2CCC3(CC2)SCC(=O)N3c2ccc(F)cc2)c1,-1%,3%,4%,-5%,i,.,.,.,.
COc1ccc(C(=O)N2CCCN(c3cc(-c4ccccc4)[nH]n3)CC2)c(OC)c1,-19%,?,?,40µM*,i,24µM*,?,2%,24µM*
O=C(Nc1ccc(CN2CCOCC2)cc1)c1ccc(-c2cccc(Cl)c2)o1,.,-5%,.,.,.,.,.,.,.
COc1ccc(OC)c(S(=O)(=O)N[C@H]2CO[C@H]3[C@@H]2OC[C@H]3OC(=O)Nc2cccc(C(F)(F)F)c2)c1,?,-10%,13µM*,?,i,27µM*,22µM*,2%,27µM*
COC(=O)c1ccnc(-c2cc(C(=O)Nc3ccc(C4(N)CC4)cc3)ccn2)c1,.,i,.,.,.,.,.,.,.
Cc1ccc(S(=O)(=O)N2CCCC(CCC(=O)N3CCCCC3)C2)cc1 (centres undefined),?,i,13µM*,?,i,?,?,1%,?
Cn1c(CNC(=O)c2ccc3nccn3c2)nc2cc(C(F)(F)F)ccc21,?,?,11µM*,?,i,22µM*,19µM*,-10%,27µM*
O=C(Nc1cccc(F)c1)N1Cc2[nH]cnc2C[C@H]1c1nc(-c2ccc3c(c2)OCO3)no1,?,-5%,-24%,?,i,.,.,.,.
Cn1nc(C2CCN(S(=O)(=O)c3ccc4c(c3)CCCC4)CC2)n(C2CCCC2)c1=O,?,i,11µM*,?,i,19µM*,19µM*,1%,14µM*
COCC(=O)NC[C@H]1OC[C@@H](NCc2cnc[nH]2)[C@@H]1O,i,-1%[88.5 µM],4%[70.6 µM],i,i,.,.,.,.
Cc1cc(C)c(CNC(=O)c2cc(-c3ccccc3O)cc3c2OCCN3C)c(=O)[nH]1,?,i,-12%[70.6 µM],?,i,.,.,.,.
O=C(Nc1ccc(F)cc1)c1cc2n(n1)CC(c1ccc3c(c1)OCO3)OC2 (centres undefined),?,-24%,13µM*,?,i,22µM*,34µM*,-16%,?
COc1cccc(CC(=O)N2CCC(n3cc(-c4nc(-c5ccccc5)no4)nn3)CC2)c1,?,5%,10µM*,32µM*,i,11µM*,11µM*,-23%,12µM*
COc1cccc(C(=O)NCCNC(=O)c2ccc(-c3cccc(C(F)(F)F)c3)cc2)c1,-24%,.,.,?,.,.,.,.,.
COc1ccccc1OCCNC(=O)C1CCc2ncc(-c3ccc(F)cc3)n2C1 (centres undefined),-22%,i,?,?,i,19µM*,19µM*,0%,-16%
Cc1nn(-c2ccccc2)c2c1C(C(C)C)N(C1CCN(C(=O)Cc3cccc(Cl)c3)CC1)C2=O (centres undefined),-27%,.,.,-22%,.,.,.,.,.
c1ccc(-c2noc(-c3cncnc3N3CCC(N4CCCCC4)CC3)n2)cc1,?,-6%,-8%,?,i,.,.,.,.
COc1ccc(S(=O)(=O)N[C@H]2C[C@@H](c3nc(-c4ccc(OC(F)(F)F)cc4)no3)N(C)C2)cc1,?,?,11µM*,?,i,22µM*,22µM*,-13%,17µM*
O=c1[nH]c(C2CCN([S+](=O)([O-])c3cccc(C(F)(F)F)c3)CC2)nn1-c1ccccc1,-26%,i,-10%,?,i,.,.,.,.
CC(C)CN1C(=O)c2cccn2CC1CNC(=O)c1n[nH]c(=O)c2ccccc12 (centres undefined),i,i,1%,1%,i,.,.,.,.
O=C(NCc1ccccc1)c1nc2c(o1)CCN(Cc1ccc(F)cc1F)CC2,71µM*,-1%[88.5 µM],25µM*,100µM*,i,40µM*,35µM*,1%[86.2 µM],40µM*
O=C(c1ccno1)N1CCN2C(=O)N(Cc3ccc(F)cc3)C[C@H]2C1,-2%[174 µM],-6%[88.5 µM],15%[70.6 µM],-18%[172 µM],i,.,.,.,.
COc1cccc([S+](=O)([O-])N2CCC3(CC2)C(=O)Nc2ccccc23)c1,?,?,13µM*,?,i,20µM*,20µM*,2%[86.2 µM],16µM*
CCN1C(=O)Cc2cc(C(=O)NCc3ccc(OC)cc3)ccc21,-34%,-24%,-4%,-9%,i,.,.,.,.
SMILES,3T3 cytotox,GPT2 inhibitor,hNpr1 antagonist,HEK cytotox,FLuc inh,Npr1 antag conf,NPR2 antag,FLuc inh counter,GloSensor ctrl
CC(C)Cc1cn(CC2CCCN(C(=O)c3n[nH]c4c3CCCC4)C2)nn1 (centres undefined),?,1%,14µM*,?,i,19µM*,17µM*,?,15µM*
O=C(NCc1cccc(F)c1)c1nc2c(o1)CCN(Cc1cc(F)ccc1F)CC2,50µM*,3%[88.5 µM],?,?,i,40µM*,?,0%[86.2 µM],40µM*
COCCCNC(=O)c1cccc(-c2ccc(OC)nn2)c1,-15%[138 µM],.,.,-4%[172 µM],.,.,.,.,.
O=C(NC1CCN(Cc2ccc(-c3ccsc3)cc2)C1)c1ccc(C(F)(F)F)cc1 (centres undefined),-29%,i,.,-30%,.,.,.,.,.
CCOc1ccc(NC(=O)N2[C@@H]3CC[C@H]2CC(NC(=O)c2ccc(F)cc2)C3)cc1 (some centres undefined),?,-4%,.,?,.,.,.,.,.
CCOc1ccc(CC(=O)N2CCC(Cc3nc(-c4ccccc4)no3)CC2)cc1,?,i,16µM*,22µM*,i,14µM*,17µM*,9%,12µM*
COc1ccc(CNC(=O)C[C@@H]2[C@H](O)CC[C@@H]3[C@]4(C)CO[C@@H](CNC(=O)C5CCCC5)O[C@@H]4CC[C@]32C)cc1,-25%,3%,0%,-20%,i,.,.,.,.
